High-throughput results from PubChem BioAssay.
A selection: hits, their analogues and other compounds. The true share with any hit is near 5.7%.
GRIN3A LBD mod: binders of NR3A ligand-binding domain, primary screen, biophysical, differential scanning fluorimetry, uHTS; Glutamate receptor ionotropic, NMDA 3A (GRIN3A) ligand-binding domain; 340,000 tested, 2.5% active; Tm shift relative to glycine control, % at 25 µM; NR3A LBD differential scanning fluorimetry, Tm shift; 0% = protein alone, 100% = glycine-bound protein;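 active means melting temperature shift of at least 10% of the positive control shift, at one fixed dose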
Myeloid diff 2: induction of myeloid progenitor differentiation, primary screen, cell-based, flow cytometry, MLPCN library; calls only at 10 µM; 360,000 tested, 1% active; ER-HoxA9 myeloid progenitors, lysozyme-GFP differentiation; AID 624256, 2012;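 active means normalized GFP-positive differentiation at or above the plate's own cutoff, the solvent-only control mean plus 3 SD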;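 further: cells exposed to compound for four days before flow analysis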
FAS TE block: FAS thioesterase domain inhibitors, primary screen, biochemical, fluorescence intensity, uHTS | recombinant FAS-TE, OMFH fluorogenic substrate, fluorescence endpoint | inhibition, % at 15 µM | 360,000 tested, 0.67% active;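 active means compounds whose normalised, plate-corrected inhibition of enzyme fluorescence in the single-dose primary screen is 50% or more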
MPTP block: mitochondrial permeability transition pore inhibitors, primary screen, biochemical, isolated mouse mitochondria, absorbance; Ca2+ swelling absorbance, 30 min; inhibition, % at 10 µM; 360,000 tested, 1.4% active;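 active means inhibition of 50% or more, scaled per plate between neutral and stimulator controls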
rCAG binder: binders of r(CAG) RNA repeats, primary screen, biochemical, fluorescence | r(CAG) RNA repeat, TO-PRO-1 dye displacement fluorescence | inhibition, % at 3 µM | 370,000 tested, 1.3% active | AID 651821, 2012;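 active means inhibition above the plate cutoff, the mean of all test compounds on that plate plus 3 SD, cut at about 35% in these data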;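 further: higher means more dye released from RNA so lower well fluorescence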
rCAG binder conf: small molecules binding CAG repeat RNA – biochemical, fluorescence, confirmation; shares compounds with rCAG binder; r(CAG) RNA repeat, TO-PRO-1 dye displacement fluorescence; inhibition, % at 3 µM; 4,300 tested, 70% active;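 active means inhibition above a per-plate cutoff, the mean inhibition of sample wells plus 3 SD, cut at about 35% in these data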;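 further: loss of TO-PRO-1 fluorescence as compound displaces dye from 1x1 AA loop RNA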
dCAG dye counter: displacement of TO-PRO-1 from CAG DNA duplex, counter-screen for rCAG RNA repeat binder project, biochemical, fluorescence, TO-PRO-1 dye, d(CAG) DNA oligo. shares compounds with rCAG binder. d(CAG) DNA oligo TO-PRO-1 dye displacement. inhibition, % at 3 µM. 4,300 tested, 94% active;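 active means inhibition above its plate's cutoff, the mean test-well inhibition plus 3 SD, cut at about 4.8% in these data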;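 further: hits displace the dye from DNA and so lower well fluorescence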
DNA CAG DR: inhibitors of DNA CAG/GTC TO-PRO-1 complex, dose response, counter-screen for rCAG RNA repeat binder project, biochemical, fluorescence, TO-PRO-1 dye | shares compounds with rCAG binder | DNA CAG/GTC duplex TO-PRO-1 dye displacement fluorescence | 250 tested, 20% active | IC50, µM; in the data active means IC50 below about 10 µM
Each line names hits and unclear results; the compound was inactive in the other large screens (follow-up assays come after a bar, where shown).

O=C(Cc1nnc(NC(=O)c2ccccc2)s1)N/N=C\c1ccc(O)c(O)c1	none
CC(C)NC(=O)N[C@H]1C[C@@H]2O[C@@H](CO)CC[C@@H]2O[C@@H]1CCc1ccc(-c2ccccc2F)cc1	none (no result: GRIN3A LBD mod, Myeloid diff 2, FAS TE block, MPTP block)
COc1ccc(S(=O)(=O)NC(=O)C2(C)CCN2C(=O)Cc2ccc(C(C)(C)C)cc2)cc1 (configuration not stated)	rCAG binder 42 (no result: GRIN3A LBD mod) | rCAG binder conf inactive | dCAG dye counter 4.8
COc1ccc(CN2CCC(CNC(=O)Nc3ccc(C)c(F)c3)CC2)cc1	none (no result: GRIN3A LBD mod, Myeloid diff 2, FAS TE block, MPTP block)
Cc1ccc(NC(=S)NNC(=O)CSc2nnc(SCc3cccc4ccccc34)s2)cc1	rCAG binder 51.6 (no result: GRIN3A LBD mod, Myeloid diff 2, FAS TE block, MPTP block) | rCAG binder conf 51.2 | dCAG dye counter 20.2
O=C1c2cccc3cccc(c23)C(=O)N1CCN1CCN(CC(O)COc2ccc3ccccc3c2)CC1 (configuration not stated)	none
Cc1cc(=O)oc2c3c(cc(OCC(=O)NC(Cc4ccc(Cl)cc4)C(=O)O)c12)OC(C)(C)CC3 (configuration not stated)	rCAG binder 46 | rCAG binder conf 53 | dCAG dye counter 17
COC(=O)c1ccc(CN(c2ccc(C(=O)O)c(O)c2)S(=O)(=O)c2ccc(Cl)c([N+](=O)[O-])c2)cc1	GRIN3A LBD mod 21.5, rCAG binder 43.1 | rCAG binder conf 52.4 | dCAG dye counter 17.6
CC1(C(=O)NS(=O)(=O)c2ccc(Cl)s2)CCN1C(=O)c1ccc(C2CCCCC2)cc1 (configuration not stated)	rCAG binder 65.8 (no result: GRIN3A LBD mod) | rCAG binder conf 74.2 | dCAG dye counter 36.5
CC(C)(C)c1ccc(S(=O)(=O)NC(=O)C2(C)CCN2C(=O)CC2CCCC2)cc1 (configuration not stated)	rCAG binder 37.3 (no result: GRIN3A LBD mod) | rCAG binder conf inactive | dCAG dye counter inactive
COc1ccc(CC(=O)Nc2nc(-c3ccc(F)c(F)c3)cs2)cc1	none
CC1(c2nnnn2-c2ccc(F)cc2)CCCC(=O)N1CCc1c[nH]c2ccccc12 (configuration not stated)	none (no result: GRIN3A LBD mod, Myeloid diff 2, FAS TE block, MPTP block)
Cc1ccc2c(c1)CCCN2S(=O)(=O)c1cccc(C(=O)Nc2ccccc2C(=O)O)c1	rCAG binder 83.5 (no result: GRIN3A LBD mod) | rCAG binder conf 84.6 | dCAG dye counter 63.0
C=C1c2cccc(O)c2C(=O)C2C(=O)[C@]3(O)C(=O)C(C(N)=O)C(=O)[C@@H](N(C)C)[C@@H]3[C@@H](O)[C@H]12 (some centres not stated)	rCAG binder 84.9 | rCAG binder conf inactive | dCAG dye counter 10.4
S=c1[nH]nc(-c2ccco2)n1/N=C/c1ccc(Cl)c(Cl)c1	rCAG binder 41 | rCAG binder conf 40 | dCAG dye counter 10
Cc1cc(C(=O)OCC(=O)NC2CCCC2)c2ccccc2n1	none
CCCc1cc(=O)[nH]c(SCC(=O)Nc2nc3ccc(OCC)cc3s2)n1	rCAG binder 49 | rCAG binder conf 40 | dCAG dye counter 12
S=c1[nH]nc(-c2cccs2)n1/N=C/c1c(Cl)cccc1Cl	rCAG binder 49.9 | rCAG binder conf 43.8 | dCAG dye counter 10.3
COc1cc(C(c2nnnn2C2CCCC2)N2CCN(C)CC2)cc(OC)c1OC (configuration not stated)	none
Cc1nnc(NC(=O)c2cc(-c3ccco3)nc3ccccc23)s1	rCAG binder 37 (no result: GRIN3A LBD mod) | rCAG binder conf inactive | dCAG dye counter 8.7
Nc1cc2ccccc2cc1NS(=O)(=O)N1CCCCC1	none (no result: GRIN3A LBD mod, Myeloid diff 2, FAS TE block, MPTP block)
COc1ccc(/C=N/NC(=O)c2cc3c(ccc4ccccc43)o2)c(OC)c1	none (no result: Myeloid diff 2)
Cc1ccccc1C(=O)Nc1scc(-c2ccc(Br)cc2)c1C(=O)O	none
Cc1ccccc1OCCCC(=O)Nc1ccc(S(=O)(=O)Nc2onc(C)c2C)cc1	rCAG binder 52.0 | rCAG binder conf inactive | dCAG dye counter 9.4
COc1ccc(N/C(=C\C(=O)c2ccccc2)c2ccccc2)cc1OC	none (no result: GRIN3A LBD mod, Myeloid diff 2, FAS TE block, MPTP block)
Cc1cccc(NS(=O)(=O)c2nnc(NC(=O)c3ccc(C)c(C)c3)s2)c1	rCAG binder 40.9 | rCAG binder conf 36.7 | dCAG dye counter 14.5
CCN(CCCNc1cc2c(c(N)c1S(=O)(=O)O)C(=O)c1ccccc1C2=O)c1ccccc1	rCAG binder 73.5 (no result: GRIN3A LBD mod) | rCAG binder conf 81.4 | dCAG dye counter 54.3
Cc1ccccc1S(=O)(=O)N1C[C@H]2CON(C)[C@H]2C[C@H]1c1cccc(Oc2ccccc2)c1	none
COC(=O)c1sc(N2C(=O)C(O)=C(C(=O)c3ccc(C)o3)C2c2ccc([N+](=O)[O-])cc2)nc1C (configuration not stated)	rCAG binder 65.5 | rCAG binder conf 68.0 | dCAG dye counter 28.5 | DNA CAG DR 3.3
Cc1ccc([N+](=O)[O-])cc1N=Nc1c(C)[nH]n(C(N)=S)c1=O	none
O=C(O)CN1C(=O)/C(=C\c2cc([N+](=O)[O-])ccc2OCc2ccccc2Cl)SC1=S	rCAG binder 86.1 | rCAG binder conf 85.2 | dCAG dye counter 53.5
COc1ccc([C@@H]2CC=C(C(=O)O)[C@H](c3ccc(C(C)(C)C)cc3)N2S(=O)(=O)c2ccc(C)cc2)cc1OC	rCAG binder 67.3 | rCAG binder conf 65.8 | dCAG dye counter 28.4
CN(C)c1ccc(N=Nc2cccc(F)c2)cc1	Myeloid diff 2 inconclusive
CC(C)(C)NC(=O)C(c1ccnc2ccccc12)n1c(=O)c(-c2ccco2)nc2ccccc21 (configuration not stated)	rCAG binder 36.2 (no result: GRIN3A LBD mod, FAS TE block) | rCAG binder conf inactive | dCAG dye counter 14.8
COC(=O)C1=C(C)N(Cc2ccccc2C(F)(F)F)C(=NCc2ccc(C(F)(F)F)cc2)NC1c1ccc(C(F)(F)F)cc1 (configuration not stated)	none (no result: GRIN3A LBD mod, Myeloid diff 2, FAS TE block, MPTP block)
Cc1ccc2nc(-c3ccc(NC(=O)CSCC(=O)O)cc3)sc2c1	rCAG binder 53 | rCAG binder conf 39 | dCAG dye counter 11
CC(=O)c1ccc(NC(=O)CSC2=NS(=O)(=O)c3cc(Cl)ccc3N2)cc1	GRIN3A LBD mod 12, rCAG binder 61 | rCAG binder conf 44 | dCAG dye counter 14
